The values below come from PubChem BioAssay.

Activity calls are given as the source filed them. No rule for the calls is given here.

One may read the inhibition as the change of the read-out against control, counted positive when it falls.

The target in the assay is Pantothenate synthetase (Mycobacterium tuberculosis (strain ATCC 25618 / H37Rv)) (UniProt P9WIL5). The assay is described as follows: Coupled enzyme confirmation of inhibitors against recombinant Mtb PanC (AID 375).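 Also: 0% = full reaction with vehicle and 100% = no enzyme background.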 Particulars: coupled enzyme assay; at 10 µM, active compounds read high.
Pantothenate synthetase (Mycobacterium tuberculosis (strain ATCC 25618 / H37Rv)), sequence (P9WIL5 whole entry, looked up): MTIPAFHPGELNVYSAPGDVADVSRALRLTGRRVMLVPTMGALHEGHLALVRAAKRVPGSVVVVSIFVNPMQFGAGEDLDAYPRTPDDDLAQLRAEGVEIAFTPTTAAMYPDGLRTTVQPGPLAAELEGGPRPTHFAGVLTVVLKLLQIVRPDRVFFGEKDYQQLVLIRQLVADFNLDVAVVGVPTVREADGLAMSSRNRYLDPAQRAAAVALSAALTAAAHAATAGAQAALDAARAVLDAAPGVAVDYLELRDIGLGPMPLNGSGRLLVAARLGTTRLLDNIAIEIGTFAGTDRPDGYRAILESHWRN
Turning to `CCOC(=O)c1nnn(-c2nonc2NC(C)=O)c1C`, the inhibition is 8% (inactive).

As for `Cc1oc(-c2ccccc2Cl)nc1CSCC(=O)N1CCCC1`, the inhibition is 1% (inactive).

Turning to `COCc1[nH]nc2c1C(c1cc(OC)c(O)c(OC)c1)C(C#N)=C(N)O2` (centres undefined), the inhibition was 0% (inactive).

Regarding `Cc1ccc(-n2ncc3c(=O)[nH]c(SCC(=O)N4CCN(c5ccccc5)CC4)nc32)cc1`, the inhibition was 0% (inactive).

Regarding `COc1ccc(CN2CC(C(=O)NCc3ccccn3)CC2=O)cc1` (centres undefined), the inhibition was 5% (inactive).

With `CCOC(=O)Cn1c(S(=O)(=O)Cc2ccccc2)nc2ccccc21`, the inhibition is 0% (inactive).

`CCOC(=O)N1CCC(Nc2ncnc3c2cnn3-c2ccc(C)cc2C)CC1`: the inhibition is 3% (inactive).

For `Cc1cc(C)nc(N2CCC(C(=O)Nc3ccc4c(c3)CCC4)CC2)n1`, the inhibition is 5% (inactive).

For the compound `CC(=O)c1cccc(NC(=O)c2ccc(NS(C)(=O)=O)cc2)c1`, the inhibition is 1% (inactive).

For the compound `COc1cccc(CN(C)CC(=O)NC(=O)NCc2ccco2)c1`, the inhibition was 0% (inactive).

For the compound `CN(C(=O)c1ccccn1)c1nnc(-c2ccncc2)s1`, the inhibition is 0% (inactive).

With `NC(=O)OCC(COC(N)=O)c1ccccc1`, the inhibition was 1% (inactive).

Take `O=C(OCCCN1CCCC1)C1(c2ccccc2)CCCC1`: the inhibition was 1% (inactive).

`CCc1ccc(NC(=O)c2cccnc2)cc1`: the inhibition is 16% (inactive).

For `COC(=O)c1ccc(CSc2nc3c(cnn3-c3ccc(F)cc3)c(=O)[nH]2)o1`, the inhibition is 4% (inactive).

In the case of `COCCNC(=O)c1cc2c(-c3ccccc3F)nn(C)c2s1`, the inhibition is 8% (inactive).

Turning to `COc1ccc(N2CCN(C(c3cccs3)C(C)NC(=O)c3ccco3)CC2)cc1` (centres undefined), the inhibition is 0% (inactive).

Take `COc1ccc(CCNC(=O)c2cc(C(C)C)on2)cc1OC`: the inhibition was 1% (inactive).

Consider `Cc1cc(=O)oc2cc(OCC#N)ccc12`, for which the inhibition is 0% (inactive).

With `COc1ccc2[nH]c(C)c(CCN3C(=O)OC(C)(C)C3(C)O)c2c1` (centres undefined), the inhibition was 0% (inactive).

As to `O=C(Nc1ccccc1)N(CCCN1CCOCC1)Cc1cc2cc3c(cc2[nH]c1=O)OCCO3`, the inhibition was 0% (inactive).

As to `O=C(NC1=NCCS1)c1nc(-c2ccccc2)n(-c2ccccc2)n1`, the inhibition was 3% (inactive).

For `COc1cc(-c2nc(-c3cccc(C(F)(F)F)c3)no2)cc(OC)c1OC`, the inhibition was 0% (inactive).

Take `COc1cccc(-c2nc3n(n2)C(c2cccs2)C(C(=O)Nc2cccnc2)=C(C)N3)c1` (centres undefined): the inhibition is 0% (inactive).

Turning to `C[C@]12C=CC(=O)C=C1CC[C@@H]1[C@@H]2[C@@H](O)C[C@@]2(C)[C@H]1CC[C@]2(O)C(=O)COC(=O)CCC(=O)O`, the inhibition was 0% (inactive).

As for `CN1CCN(c2ccc(Cl)cc2NC(=O)c2cccc(S(=O)(=O)N(C)C)c2)CC1`, the inhibition was 1% (inactive).

With `CCOc1ccc(NC(=O)CC2NCCNC2=O)cc1` (centres undefined), the inhibition is 9% (inactive).

`O=C1OC2(c3ccccc3)C3CCCC2C13`: the inhibition is 3% (inactive).

With `CCCN(CCC)C(=O)CC(c1ccc(F)cc1)c1ccco1` (centres undefined), the inhibition was 1% (inactive).

For the compound `CCC(=O)N1CCc2cc(OC)c(OC)cc2C1COc1ccc(C(=O)OC)cc1` (centres undefined), the inhibition was 9% (inactive).

With `COCC(=O)N(Cc1ccccc1)c1ccccn1`, the inhibition is 4% (inactive).

With `Cc1ccc(S(=O)(=O)N2CCOCC2)cc1C(=O)Nc1ccc(-c2cn3ccsc3n2)cc1`, the inhibition was 3% (inactive).

For the compound `c1cncc(-c2nnc(-c3ccco3)o2)c1`, the inhibition is 4% (inactive).

`COc1ccc(CCN2C(=O)CCC2(C)C(=O)NCc2cccnc2)cc1OC` (centres undefined): the inhibition was 0% (inactive).

Consider `O=C(CSc1nnc(CNC(=O)c2c(F)cccc2Cl)o1)c1ccccc1`, for which the inhibition is 0% (inactive).

Take `O=C(NCC12CC3CC(C1)CC(CNC(=O)N1CCCC1)(C3)C2)N1CCCC1`: the inhibition is 0% (inactive).

Consider `COc1ccc(C2C(C(=O)Nc3cccnc3)=C(C)Nc3nc(-c4cccs4)nn32)cc1OC` (centres undefined), for which the inhibition was 6% (inactive).

Turning to `O=C(Nc1cccc2ccccc12)N1CCN(c2ccccc2)CC1`, the inhibition was 3% (inactive).

As for `CN1CC(=O)N(CC(=O)NCCc2ccc(F)cc2)c2ccccc2C1=O`, the inhibition was 0% (inactive).
